40 compounds from PubChem BioAssay (NCATS) can be followed below.

Results filed as inconclusive are left out. Active and inactive are the calls of the source. Calls come from the whole dose curve; as a rule, active = well fitted activation curve with a large enough effect; inconclusive = small, poorly fitted or top-dose-only effect; inactive = flat fitted curve, though single readings scatter.
Potency is the fitted concentration of half-maximal effect.

This test in a line: Primary redox qHTS assay for identification of artifact compounds. (AID 1845223). To be noted: Amplex Red/HRP redox cycling with DTT, fluorescence; series mostly up to 53.8 µM; redox activity (% of DA3003): at the top concentration. The text has this:
PI: Alexander Tropsha Ph.D.
UNC Eshelman School of Pharmacy
University of North Carolina, Chapel Hill, North Carolina
Hits from high-throughput screening (HTS) of chemical libraries are often false positives due to their interference with the assay detection technology. In response to this problem, we generated the largest publicly available library of chemical liabilities and developed a free webtool to predict HTS artifacts, both of which are described herein. More specifically, we generated, curated, and integrated HTS datasets for thiol reactivity, redox activity, and luciferase (firefly and nano) activity. Using these curated datasets, we developed and validated several Quantitative Structure-Interference Relationship (QSIR) models to predict nuisance behavior. […] These models were employed for virtual profiling of the National Center for Advancing Translational Science's (NCATS) in-house library, and 256 compounds for each assay were selected for the experimental validation of nuisance behavior. The BA for these external predictions ranged from 58 to 78% for compounds within the applicability domains of the models. […] The models developed in this study, along with aggregation models previously developed by our group (SCAM Detective) were implemented in "Liability Predictor," an online tool which may be used as part of chemical library design or for triaging HTS hits. Both the models and the curated datasets are publicly available at https://liability.mml.unc.edu/.
SEQUENCE No. (e.g., 1, 2, 3, etc.); […] (e.g., Cells, Incubation, Reagent, etc.); VALUE; DESCRIPTION.
1; Reagent; 3 uL; Amplex Red and HRP mixture.
2; Compounds and control; 16 nL; Kalypsis pin tool (Wako USA) equipped with a 1536-well pin head. […]
6; Detection; Fluorescence, ViewLux microplate reader, 525 nm excitation, 598 nm emission.
NOTES (numbers refer to Sequence numbers above)
1. 3 uL of a mixture containing Amplex Red (25 uM final concentration) and horseradish peroxidase (HRP; 250 mU/mL final concentration) in assay buffer (HBSS) was dispensed into all wells of a 1536-well assay plate (solid-bottom black plate; Greiner Bio One, Monroe, NC).
2. A Wako Pin-tool (Wako Automation, Richmond, VA) was used to transfer 16 nL of compounds (consisting of 7-plates in qHTS format, final concentration range 18.3 nM to 114 uM) or control DA3003 (final concentration range 1.22 nM to 40 uM).
3. 15 min. incubation at room temperature protected from light.
4. 1 uL of DTT (prepared fresh; final concentration 250 uM) was dispensed for a final assay volume of 4 uL.
5. Plates were centrifuged (121xg, 15 seconds) and incubated for 30 minutes at room temperature protected from light.
6. Samples were read for fluorescence (Ex/Em = 525(20)/598(25) nm) on a ViewLux CCD imager (PerkinElmer). Data were normalized to DMSO (0% activity) and DA3003 (10 uM final concentration; 100% activity) and the resulting percent inhibition data were fitted to a 4-parameter Hill equation using NCATS in-house software.
(In general: In qHTS, concentration-response curves come from the screen itself.)
Take `CCOc1ccc(S(=O)(=O)n2c(C)nc3ccccc32)cc1`: the “redox activity (% of DA3003)” value was 1.96% [at 25.6 µM] (inactive).

Consider `O=C(O)CC1CCC(c2ccc(-c3ccc4nc(C(=O)NCc5ccc(OC(F)(F)F)cc5)cn4c3)cc2)CC1` (stereo not given), for which the “redox activity (% of DA3003)” value is -4.87% (inactive).

For `C[C@@H]1C(=O)O[C@H]2[C@H](O)C34[C@H]5C[C@@H](C(C)(C)C)C36[C@@H](OC(=O)[C@@H]6O)O[C@@]4(C(=O)O5)[C@@]12O` (stereo not given in full), the “redox activity (% of DA3003)” value is -0.157% [at 25.6 µM] (inactive).

For the compound `Cc1cnc(NC(=O)Nc2cc(Br)c(C)cc2OCC2CNCCO2)cn1` (stereo not given), the “redox activity (% of DA3003)” value was 7.44% (inactive).

On to `Nc1ncnc2c([C@@H]3N[C@H](CO)[C@@H](O)[C@H]3O)c[nH]c12`, for which the “redox activity (% of DA3003)” value was -8.33% (inactive). Take `CC(C)c1cc2c(c(O)c1O)[C@@]13CCCC(C)(C)[C@@H]1[C@H](OC3=O)C2=O`: the Potency is 16.5 µM (active). With `C=C(CO)C12OC1C1(C)C(=CC2=O)C(O)C(O)CC1C` (stereo not given), the “redox activity (% of DA3003)” value is 10.3% (inactive). On to `CCCCC1CCN(CCCC(=O)c2ccccc2C)CC1`, for which the “redox activity (% of DA3003)” value is -1.52% (inactive). For the compound `CC1CC(C(O)C(C)(C)O)OC2CC3(C)C4(C)CCC5C(C)(C)C(=O)CCC5(C)C4CCC3(O)C12O` (stereo not given), the “redox activity (% of DA3003)” value was -0.545% [at 25.6 µM] (inactive). As to `O=C(NCc1ccc(F)cc1)C(=O)c1c[nH]c2ccccc12`, the “redox activity (% of DA3003)” value was -1.43% (inactive). As for `CC[C@]12C=CCN3CC[C@@]4(c5cc([C@@]6(C(=O)OC)C[C@H]7C[C@@H](C(C)(F)F)CN(Cc8c6[nH]c6ccccc86)C7)c(OC)cc5N(C)[C@H]4[C@@](O)(C(=O)OC)[C@@H]1OC(C)=O)[C@@H]32`, the “redox activity (% of DA3003)” value is 11% [at 25.6 µM] (inactive). With `CC(Oc1cc(-n2cnc3ccc(CN4CCN(C)CC4)cc32)sc1C(N)=O)c1ccccc1C(F)(F)F` (stereo not given), the “redox activity (% of DA3003)” value is 8.33% (inactive). On to `CC1CC(O)/C=C/C(O)C(O)CC(=O)Cc2c(Cl)c(O)cc(O)c2C(=O)O1` (stereo not given), for which the “redox activity (% of DA3003)” value was 10.6% (inactive). For the compound `O=C(NOCC(O)CO)c1ccc(F)c(F)c1Nc1ccc(I)cc1F` (stereo not given), the “redox activity (% of DA3003)” value is -0.43% (inactive). In the case of `O=C1CC2(CCCC2)[C@H](O)C(=O)N1CCCCN1CCN(c2ncccn2)CC1`, the “redox activity (% of DA3003)” value is 5.32% (inactive).

As to `COc1c2c(c(CO)c3c1C(=O)OC3)OC1(C)CCC3(O)C(C)(C)OC(=O)CCC3(C)C1C2` (stereo not given), the “redox activity (% of DA3003)” value was -4.51% [at 25.6 µM] (inactive). As to `CC1(C)CC[C@]2(C(=O)OC3OC(CO)C(O)C(O)C3O)CC[C@]3(C)C(=CCC4[C@@]5(C)CC[C@H](OC6OC(C(=O)O)C(O)C(OC7OC(CO)C(O)C(O)C7O)C6O)C(C)(C)C5CC[C@]43C)C2C1` (stereo not given in full), the redox activity (% of DA3003) was 0.227% [at 11.5 µM] (inactive). Turning to `COc1cc2c(cc1OC)N1C(=O)C[C@]34C=CCN5CC[C@@H]2[C@@H](CC3)[C@]514`, the “redox activity (% of DA3003)” value is 11.5% (inactive). Consider `CC1=CC(=O)C(=C(C)C)CC2C1CCC2(C)O` (stereo not given), for which the “redox activity (% of DA3003)” value is 3.53% (inactive). With `CC1OC2OC(=O)C3(C)CC4=C(CO)C5=C(CC(=O)C4(C)C(C1=O)C23)C(C)(C)OC(=O)C5` (stereo not given), the “redox activity (% of DA3003)” value is -17.2% [at 25.6 µM] (inactive). On to `O=C(CCc1nnc2n(Cc3ccc(Cl)cc3)c(=O)c3ccccc3n12)NCCC1=CCCCC1`, for which the “redox activity (% of DA3003)” value was -7.21% (inactive). On the same count and under the same terms, as for `COC(=O)C1=CO[C@@H](O[C@@H]2O[C@H](CO)[C@@H](O)[C@H](O)[C@H]2O)[C@@H]2[C@@](C)(O)[C@@H](OC(=O)/C=C/c3ccc(O)cc3)C[C@]12O`, the figure is -14.6% [at 25.6 µM] (inactive); as for `CC1(C)CC[C@]2(CO[C@@H]3O[C@H](CO)[C@@H](O)[C@H](O)[C@H]3O)[C@@H](O)C[C@]3(C)C(=CCC4[C@@]5(C)CC[C@H](O[C@@H]6O[C@H](CO[C@@H]7O[C@H](CO[C@@H]8OC[C@@H](O)[C@H](O)[C@H]8O)[C@@H](O)[C@H](O)[C@H]7O)[C@@H](O)[C@H](O)[C@H]6O)C(C)(C)C5CC[C@]43C)[C@@H]2C1` (stereo not given in full), 13.8% [at 11.5 µM] (inactive). Consider `CC(C)NCC(C(=O)N1CCN(c2ncnc3c2C(C)CC3O)CC1)c1ccc(Cl)cc1` (stereo not given), for which the “redox activity (% of DA3003)” value was 11.9% (inactive). Same read-out and setting: as for `CC(C)(C#N)c1ccc(N2C(=O)OCc3cnc4ccc(-c5cnc6ccccc6c5)cc4c32)cc1`, the figure is -0.0347% (inactive). Regarding `Cn1c(=O)cc(N2CCCC(N)C2)n(Cc2cc(F)ccc2C#N)c1=O` (stereo not given), the “redox activity (% of DA3003)” value was -0.101% (inactive). With `Cc1ccc(-c2c(C(=O)CF)n(CCCO)c3ncnc(N)c23)cc1`, the “redox activity (% of DA3003)” value is 12.5% (inactive). Regarding `CC(Nc1ncnc2nc[nH]c12)c1cc2cccc(Cl)c2c(=O)n1-c1ccccc1` (stereo not given), the “redox activity (% of DA3003)” value is -2.18% (inactive). In the case of `CC1(C)CCC[C@@]2(C)C1[C@H](OC(=O)/C=C/C=C/C(=O)O)C=C1COC(=O)[C@@]12O` (stereo not given in full), the “redox activity (% of DA3003)” value was 6.92% (inactive). `CCc1c(C)nc2c(-c3cnn(-c4cc(CO)ccn4)c3)c[nH]n2c1=O`: the “redox activity (% of DA3003)” value is -3.08% (inactive). As for `C/C(=C\CCC1(C)C2CCC(C2)C1(C)O)C(=O)O` (stereo not given), the “redox activity (% of DA3003)” value was -0.766% (inactive). For the compound `C=C1C[C@]23C[C@H]1CC[C@H]2C1=C[C@H]2OC(=O)[C@@](C)([C@H]1[C@@H]3C(=O)O)[C@H]2O`, the “redox activity (% of DA3003)” value was -6.21% (inactive). In the case of `Cc1noc(=O)c2ccc(NC(=O)C(O)(CC(C)(C)c3cccc4c3OCC4)C(F)(F)F)cc12` (stereo not given), the “redox activity (% of DA3003)” value is 0.426% (inactive). With `COc1ccc(/C=C/C(=O)O[C@@H]2[C@@H](O)[C@@H](O)[C@H](O[C@@H]3C=C(CO)[C@H]4[C@H](O[C@@H]5O[C@H](CO)[C@@H](O)[C@H](O)[C@H]5O)OC=C[C@H]43)O[C@H]2C)cc1O`, the “redox activity (% of DA3003)” value is 6.82% [at 25.6 µM] (inactive). On to `CC(=O)C=C=C1C(C)(C)CC(O[C@@H]2O[C@H](CO)[C@@H](O)[C@H](O)[C@H]2O)CC1(C)O` (stereo not given in full), for which the “redox activity (% of DA3003)” value is -9.74% (inactive). The same measure, in the same setting: next, `CC(C)C(N)C(=O)OCCOCn1cnc2c(=O)[nH]c(N)nc21` (stereo not given): -11.1% (inactive); `OC[C@H]1O[C@@H](Oc2cc(O)c3c(c2)O[C@@H](c2ccc(O)cc2)[C@H](O)C3)[C@H](O)[C@@H](O)[C@@H]1O`: -9.82% [at 25.6 µM] (inactive). Take `C/C1=C\CC[C@H](C)CCO[C@@H]2O[C@H](CO[C@@H]3OC[C@](O)(COC1=O)[C@H]3O)[C@@H](O)[C@H](O)[C@H]2O`: the “redox activity (% of DA3003)” value was -0.814% [at 25.6 µM] (inactive). Take `O=C(O)c1ccc(CN2CCC(CN[C@@H]3C[C@H]3c3ccccc3)CC2)cc1`: the “redox activity (% of DA3003)” value was 11.1% (inactive).

On to `CCOCCn1nc(CC)c2nc(N3CCC(C(=O)O)CC3)nc(Nc3cc(C)ccn3)c21`, for which the “redox activity (% of DA3003)” value is 3.34% (inactive).
